Laboratory results: PubChem BioAssay (NCATS)
“And” between values parts separate entries of the source, which are not always exact repeats. Equal entries are not always repeated. Records with an inconclusive call do not appear. A call without a number means that no potency is given here. The source made the active and inactive calls. The call rests on the fitted dose curve; in most records, active means well fitted cell-killing curve with a large enough effect; inconclusive means small, poorly fitted or top-dose-only effect; inactive means no such curve, though single readings can be large or run the other way.

Assay: qHTS of pediatric cancer cell lines to identify multiple opportunities for drug repurposing: Primary screen for A673 cells (AID 1347092); further: nearly all actives have a fitted effect of over 45% in size
Conditions: A673 Ewing sarcoma viability, CellTiter-Glo ATP luminescence, 48 h; series mostly up to 46 µM
Excerpt: Drug repurposing or repositioning has been offered as a strategy for drug development in oncology programs. This approach has special potential for childhood cancers and other rare or orphan diseases, where the expected return on new drug development has been a disincentive to pharmaceuticals. […] In this project we exploit the poly-pharmacology of drugs to discover new indications via phenotypic screening of a panel of 19 well-characterized cell lines derived from solid tumors seen in children and adolescents. The goal is to identify approved drugs with previously unrecognized anticancer properties that has the potential to reveal new mechanisms and biological processes involved in carcinogenesis or drug resistance. We employed a titration-based paradigm (quantitative high-throughput screening or qHTS), where all compounds were tested at multiple concentrations for their effect on cell viability. Concentration-response curves (CRCs) were derived directly from the primary screen, and both potency and efficacy values were used to identify compounds with robust bioactivity profiles. We screened the NIH Chemical Genomics Center (NCGC) Pharmaceutical Collection (NPC) and Mechanism Interrogation Plate (MIPE) small molecule collections of approved and investigational compounds against these cell lines; and measured metabolically active cells after 48 hours of compound treatment as a proxy for cell viability. […] Assay Submitter: Nathalia J. Martinez, National Center for Advancing Translational Sciences, National Institutes of Health, Rockville, MD, USA; email: natalia.martinez@nih.gov. Shen, M et al. Quantitative high-throughput phenotypic screening of pediatric cancer cell lines identifies multiple opportunities for drug repurposing. Oncotarget 2017 Dec 19;9(4):4758-4772. PMID 29435139.
The cells were obtained from University of North Carolina (UNC), Pediatric Preclinical Testing Program (PPT), and Coriell Institute (CI). qHTS cell viability assay: Cells were assayed in growth media at a density of 500-1,000 cells/well. Five microliters of cells were dispensed into 1,536-well, white, solid-bottom, TC-treated plates (Greiner Bio One) using a multidrop dispenser and incubated at 37 degrees C, 5% CO2, under a humidified atmosphere for 5 hours. Twenty-three nanoliters of compounds and controls (neutral control DMSO or positive control bortezomib at final concentration of 2.3 uM) were subsequently transferred by Kalypsys pintool. For primary screens, the MIPE collection was tested at 11-point dilutions (final concentrations range from 0.78 nM to 46 µM) and the NPC collection at 8-point dilutions (final concentrations range from 0.59 nM to 46 µM). Compounds tested in follow-up screens were assayed at 11-point dilutions. Cells were incubated for 48 hours, followed by addition of 3 uL of CellTiter-Glo (Promega). After a 15min incubation at room temperature, samples were analyzed for luminescence intensity using a ViewLux High-throughput CCD imager equipped with clear filters.
Potency means the concentration at half of the fitted maximal effect.

Compound	Potency
Clc1cccc(Cl)c1NC1=NCCN1	inactive
CCC(C)(C)C(=O)O[C@H]1C[C@@H](C)C=C2C=C[C@H](C)[C@H](CC[C@@H]3C[C@@H](O)CC(=O)O3)[C@H]21	10.6 µM (active)
Cc1cc(SCc2sc(-c3ccc(C(F)(F)F)cc3)nc2C)ccc1OCC(=O)O	inactive
CCCc1nn(C)c2c(=O)[nH]c(-c3cc(S(=O)(=O)N4CCN(C)CC4)ccc3OCC)nc12	inactive
O=C(C=Cc1ccc(/C=C/C(=O)Nc2ccc(C3=NCCN3)cc2)cc1)Nc1ccc(C2=NCCN2)cc1	inactive
Cc1ccc(NC(=O)c2cccc(C(C)(C)C#N)c2)cc1Nc1ccc2ncn(C)c(=O)c2c1	14.8 µM (active)
Cc1c(C)c2c(c(C)c1O)CCC(C)(COc1ccc(CC3SC(=O)NC3=O)cc1)O2 (stereo not given)	inactive
C1COC(NC(C2CC2)C2CC2)=N1	inactive
OC(CN1CCC(Cc2ccc(F)cc2)CC1)c1ccc(Cl)cc1 (stereo not given)	inactive
Cc1cccc(-c2nn(C(=S)Nc3ccccc3)cc2-c2ccnc3ccccc23)n1	inactive
CCCC(CCC)C(=O)O	inactive
CC(=O)NC(C)c1ccc(Oc2ccc(OC(C)C)cc2)cc1 (stereo not given)	23.5 µM (active)
CCC(=O)N[C@H]1CC[C@H](C(=O)N(C)c2ccc(-c3nc4ccccc4o3)cc2)C1	3.72 µM (active)
C[C@]1(c2nc3c(C(N)=O)cccc3[nH]2)CCCN1	14.8 µM (active)
CNC(=O)c1ccc(N2C(=S)N(c3ccc(C#N)c(C(F)(F)F)c3)C(=O)C2(C)C)cc1F	inactive
CNCc1ccc(-c2[nH]c3cc(F)cc4c3c2CCNC4=O)cc1	4.69 µM (active)
O=C(O)[C@@H](c1ccc(OCc2ccc3ccccc3n2)cc1)C1CCCC1	inactive
CN1CCN(CCCN2c3ccccc3Sc3ccc(C(F)(F)F)cc32)CC1	21.1 µM (active) and 296 nM (active)
CC(C)(C)NCC(O)c1ccc(O)c(CO)c1 (stereo not given)	inactive
N[C@@H]1CONC1=O	inactive

Compound	Potency
CCCS(=O)(=O)Nc1ccc(F)c(C(=O)c2c[nH]c3ncc(Cl)cc23)c1F	18.7 µM (active)
CCC(C)n1ncn(-c2ccc(N3CCN(c4ccc(OC[C@H]5CO[C@](Cn6cncn6)(c6ccc(Cl)cc6Cl)O5)cc4)CC3)cc2)c1=O (stereo not given in full)	inactive
CC(C)(C)OC(=O)CN(Cc1ccc(Cl)cc1)Cc1ccc([N+](=O)[O-])s1	inactive
Cc1cccc(-c2[nH]c(C(C)(C)C)nc2-c2ccc3nccnc3c2)n1	14.8 µM (active)
Cc1cc(Nc2nc(N[C@@H](C)c3ncc(F)cn3)ncc2Cl)n[nH]1	1.18 µM (active)
CC(=O)Oc1ccccc1C(=O)O	inactive
COCCNCCCn1c(C(=O)CF)c(-c2ccc(C)cc2)c2c(N)ncnc21	23.5 µM (active)
CN(C)c1ccc(Nc2nc(N)n(C(=O)c3c(F)cccc3F)n2)cc1	2.35 µM (active)
S=C(NCc1ccc2c(c1)OCO2)N1CCN(c2ncnc3c2oc2ccccc23)CC1	1.71 µM (active)
OCCn1cc(-c2cnc3nnn(Cc4ccc5ncccc5c4)c3n2)cn1	inactive
Nc1ccc(S(=O)(=O)Nc2ccnn2-c2ccccc2)cc1	inactive
COc1c(Cl)cc2c([nH]c3cnccc32)c1NC(=O)c1cccnc1C	0.469 µM (active)
CCCCNc1cc(C(=O)O)cc(S(N)(=O)=O)c1Oc1ccccc1	inactive
CC(C)OC(=O)C1=CN(C(=O)c2ccc(F)c(F)c2)CC(C)(C)c2c1[nH]c1ccccc21	inactive
O=C1CCc2cc(OCCCCc3nnnn3C3CCCCC3)ccc2N1	inactive
Cc1ccccc1C(C(=O)NC1CCCC1)N(C(=O)Cn1cnc2ccccc21)c1cccc(F)c1 (stereo not given)	inactive
O=C(Nc1nc2ccccc2n1CCN1CCOCC1)c1cccc([N+](=O)[O-])c1	3.72 µM (active)
CCCS(=O)(=O)Nc1ccc(F)c(C(=O)c2c[nH]c3ncc(-c4ccc(Cl)cc4)cc23)c1F	9.35 µM (active)
O=C(c1cc(Cc2n[nH]c(=O)c3ccccc23)ccc1F)N1CCN(C(=O)C2CC2)CC1	5.9 µM (active)
COc1ccc(C2=N[C@H](c3ccc(Cl)cc3)[C@H](c3ccc(Cl)cc3)N2C(=O)N2CCNC(=O)C2)c(OC(C)C)c1	14.8 µM (active)
